Data as given in PubChem BioAssay (EPA / NIEHS).
Active and inactive are the calls of the source. The calls were made as follows: active = hit-call score of the fitted dose curve at least 0.9, where 1 is the maximum; inactive = score below 0.9.

Tests used:
Settings in all cases: mRNA level, 48 h; actives raise or lower the signal
[1] = read-out: Fatty acid synthase (Homo sapiens) (UniProt P49327); test: LTEA_HepaRG_FASN: Life Technologies and Expression Analysis (LTEA) Assay for Fatty Acid Synthase (FASN) using HepaRG (AID 2283448)
Method in brief: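 HepaRG, 48 h exposure, 8-pt half-log series top 100 uM, 0.5% DMSO vehicle, duplicates. Readout: FASN transcript by Fluidigm qRT-PCR; housekeeping-normalized; bidirectional curve fit vs DMSO baseline.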

[2] = read-out: Cyclin D2 (CCND2), CCND2 (gene 894); test: LTEA_HepaRG_CCND2: Life Technologies and Expression Analysis (LTEA) Assay for Cyclin D2 (CCND2) using HepaRG (AID 2283449);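 also: CCND2 transcript measured by TaqMan qRT-PCR and normalised to three housekeeping genes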
Method in brief: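 HepaRG, 48 h dosing, 8-pt half-log curve from 100 uM, 0.5% DMSO; duplicate wells. Readout: CCND2 transcript by microfluidic qRT-PCR, housekeeping-normalised; bidirectional fit vs DMSO baseline.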

[3] = read-out: Cyclin Dependent Kinase Inhibitor 1A (CDKN1A), CDKN1A (gene 1026); test: LTEA_HepaRG_CDKN1A: Life Technologies and Expression Analysis (LTEA) Assay for Cyclin Dependent Kinase Inhibitor 1A (CDKN1A) using HepaRG (AID 2283450)
Method in brief: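 Expression quantified by Fluidigm qRT-PCR with ACTB, GAPDH and POLR2A normalization, fitted bidirectionally against 0.5% DMSO. Cells: HepaRG, plated 48 h then treated 48 h in serum-free induction medium, top concentration 100 uM with half-log dilutions.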

[4] = read-out: Cyclin D1 (CCND1), CCND1 (gene 595); test: LTEA_HepaRG_CCND1: Life Technologies and Expression Analysis (LTEA) Assay for Cyclin D1 (CCND1) using HepaRG (AID 2283451)
Method in brief: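 Expression of CCND1 was quantified by qRT-PCR on Fluidigm arrays using ACTB, GAPDH and POLR2A as reference genes. HepaRG cultures, plated 48 h beforehand, were dosed for 48 h at up to 100 uM (half-log, 8 points) in 0.5% DMSO.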

[5] = read-out: catalase (CAT), CAT (gene 847); test: LTEA_HepaRG_CAT: Life Technologies and Expression Analysis (LTEA) Assay for catalase (CAT) using HepaRG (AID 2283452)
Method in brief: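 HepaRG cells in serum-free induction medium, 0.5% DMSO vehicle, exposed 48 h in duplicate over 8 half-log concentrations from 100 uM. CAT mRNA measured by qRT-PCR, normalized to ACTB, GAPDH, POLR2A; bidirectional fit versus DMSO.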

[6] = read-out: Cytochrome P450 (CYP1A1), CYP1A1 (gene 1543); test: LTEA_HepaRG_CYP1A1: Life Technologies and Expression Analysis (LTEA) Assay for Cytochrome P450 (CYP1A1) using HepaRG (AID 2283454)
Method in brief: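 CYP1A1 transcript levels measured by Fluidigm qRT-PCR against three housekeeping genes, 48 h after chemical dosing of human HepaRG cells (highest concentration 100 uM, half-log steps, 0.5% DMSO vehicle). Gain or loss of signal fitted relative to DMSO.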

[7] = read-out: CFLAR gene, CFLAR (gene 8837); test: LTEA_HepaRG_CFLAR: Life Technologies and Expression Analysis (LTEA) Assay for CFLAR gene using HepaRG (AID 2283455)
Method in brief: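 qRT-PCR read-out (Fluidigm/TaqMan) of CFLAR mRNA, normalized to three housekeeping genes, in differentiated human HepaRG cells after 48 h chemical exposure; 8-point half-log series from 100 uM in 0.5% DMSO; bidirectional curve fitting versus DMSO.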

[8] = read-out: Forkhead box O1 (FOXO1), FOXO1 (gene 2308); test: LTEA_HepaRG_FOXO1: Life Technologies and Expression Analysis (LTEA) Assay for Forkhead box O1 (FOXO1) using HepaRG (AID 2283456)
Method in brief: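 HepaRG, 48 h exposure, 8-pt half-log series from 100 uM in 0.5% DMSO, duplicates; Fluidigm qRT-PCR mRNA, housekeeping-normalised; bidirectional fit vs DMSO baseline.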

[9] = read-out: growth arrest and DNA damage 45 (GADD45A), GADD45A (gene 1647); test: LTEA_HepaRG_GADD45A: Life Technologies and Expression Analysis (LTEA) Assay for growth arrest and DNA damage 45 (GADD45A) using HepaRG (AID 2283458)
Method in brief: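 HepaRG, 48 h exposure, 8 conc. (top 100 uM, half-log steps), 0.5% DMSO vehicle, duplicates. Read-out: qRT-PCR mRNA level, housekeeping-normalized (ACTB/GAPDH/POLR2A). Curves fit bidirectionally vs DMSO baseline.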

[10] = read-out: Forkhead box O3 (FOXO3), FOXO3 (gene 2309); test: LTEA_HepaRG_FOXO3: Life Technologies and Expression Analysis (LTEA) Assay for Forkhead box O3 (FOXO3) using HepaRG (AID 2283459)
Method in brief: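 qRT-PCR readout of FOXO3 transcript, normalized to three housekeeping genes (ACTB, GAPDH, POLR2A); gain or loss fitted against 0.5% DMSO vehicle. HepaRG cells, 48 h chemical exposure, 8-point half-log series, top 100 uM.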

[11] = read-out: ABC Transporter (ABCB1), ABCB1 (gene 5243); test: LTEA_HepaRG_ABCB1: Life Technologies and Expression Analysis (LTEA) Assay for ABC Transporter (ABCB1) using HepaRG (AID 2283460)
Method in brief: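 HepaRG, 48 h exposure, 8-pt half-log series from 100 uM, 0.5% DMSO vehicle, duplicates. Readout: ABCB1 transcript by Fluidigm TaqMan qRT-PCR, housekeeping-normalized; bidirectional curve fit vs DMSO baseline.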

[12] = read-out: ABC Transporter (ABCC3), ABCC3 (gene 8714); test: LTEA_HepaRG_ABCC3: Life Technologies and Expression Analysis (LTEA) Assay for ABC Transporter (ABCC3) using HepaRG (AID 2283462)
Method in brief: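 Transcript level by TaqMan qRT-PCR, normalised to three housekeeping genes, fitted in both directions relative to vehicle. Chemicals tested in duplicate at eight half-log concentrations up to 100 uM for 48 h on HepaRG cells (0.5% DMSO).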

[13] = read-out: ABC Transporter (ABCB11), ABCB11 (gene 8647); test: LTEA_HepaRG_ABCB11: Life Technologies and Expression Analysis (LTEA) Assay for ABC Transporter (ABCB11) using HepaRG (AID 2283463)
Method in brief: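 HepaRG, 48 h exposure, 8-pt half-log CRC top 100 uM, 0.5% DMSO vehicle, duplicates. Readout: TaqMan qRT-PCR of ABCB11 mRNA, housekeeping-normalized (ACTB/GAPDH/POLR2A). Bidirectional fit vs DMSO baseline.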

[14] = read-out: ABC Transporter (ABCC2), ABCC2 (gene 1244); test: LTEA_HepaRG_ABCC2: Life Technologies and Expression Analysis (LTEA) Assay for ABC Transporter (ABCC2) using HepaRG (AID 2283464)
Method in brief: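 Endpoint is ABCC2 transcript level from qRT-PCR, normalized to three housekeeping genes and fitted bidirectionally relative to DMSO. Human HepaRG cells received test chemical for 48 h at up to 100 uM (8 points, half-log steps, 0.5% DMSO), duplicate wells.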

[15] = read-out: ATP-citrate lyase (ACLY), ACLY (gene 47); test: LTEA_HepaRG_ACLY: Life Technologies and Expression Analysis (LTEA) Assay for ATP-citrate lyase (ACLY) using HepaRG (AID 2283466)
Method in brief: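 qRT-PCR readout of ACLY transcript after 48 h chemical treatment of HepaRG cells; expression normalized to three housekeeping genes. Eight-point half-log series, highest 100 uM, 0.5% DMSO vehicle. Gain or loss fitted against DMSO baseline.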

[16] = read-out: Peroxisomal acyl-coenzyme A oxidase 1 (ACOX1) gene, ACOX1 (gene 51); test: LTEA_HepaRG_ACOX1: Life Technologies and Expression Analysis (LTEA) Assay for Peroxisomal acyl-coenzyme A oxidase 1 (ACOX1) gene using HepaRG (AID 2283467)
Method in brief: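 HepaRG, 48 h chemical exposure, 8-pt half-log series from 100 uM top, 0.5% DMSO vehicle, duplicates. Readout: ACOX1 mRNA by Fluidigm qRT-PCR, housekeeping-normalized; bidirectional fit vs DMSO baseline.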

[17] = read-out: growth arrest and DNA damage 45 (GADD45B), GADD45B (gene 4616); test: LTEA_HepaRG_GADD45B: Life Technologies and Expression Analysis (LTEA) Assay for growth arrest and DNA damage 45 (GADD45B) using HepaRG (AID 2283461)
Method in brief: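 Transcript level quantified by Fluidigm TaqMan qRT-PCR with three housekeeping genes for normalization, analyzed for up- or down-regulation against 0.5% DMSO. HepaRG cultures dosed 48 h at eight half-log concentrations up to 100 uM, duplicates.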

Measured: AC50

Sequence of Fatty acid synthase (Homo sapiens) (P49327 whole entry, looked up): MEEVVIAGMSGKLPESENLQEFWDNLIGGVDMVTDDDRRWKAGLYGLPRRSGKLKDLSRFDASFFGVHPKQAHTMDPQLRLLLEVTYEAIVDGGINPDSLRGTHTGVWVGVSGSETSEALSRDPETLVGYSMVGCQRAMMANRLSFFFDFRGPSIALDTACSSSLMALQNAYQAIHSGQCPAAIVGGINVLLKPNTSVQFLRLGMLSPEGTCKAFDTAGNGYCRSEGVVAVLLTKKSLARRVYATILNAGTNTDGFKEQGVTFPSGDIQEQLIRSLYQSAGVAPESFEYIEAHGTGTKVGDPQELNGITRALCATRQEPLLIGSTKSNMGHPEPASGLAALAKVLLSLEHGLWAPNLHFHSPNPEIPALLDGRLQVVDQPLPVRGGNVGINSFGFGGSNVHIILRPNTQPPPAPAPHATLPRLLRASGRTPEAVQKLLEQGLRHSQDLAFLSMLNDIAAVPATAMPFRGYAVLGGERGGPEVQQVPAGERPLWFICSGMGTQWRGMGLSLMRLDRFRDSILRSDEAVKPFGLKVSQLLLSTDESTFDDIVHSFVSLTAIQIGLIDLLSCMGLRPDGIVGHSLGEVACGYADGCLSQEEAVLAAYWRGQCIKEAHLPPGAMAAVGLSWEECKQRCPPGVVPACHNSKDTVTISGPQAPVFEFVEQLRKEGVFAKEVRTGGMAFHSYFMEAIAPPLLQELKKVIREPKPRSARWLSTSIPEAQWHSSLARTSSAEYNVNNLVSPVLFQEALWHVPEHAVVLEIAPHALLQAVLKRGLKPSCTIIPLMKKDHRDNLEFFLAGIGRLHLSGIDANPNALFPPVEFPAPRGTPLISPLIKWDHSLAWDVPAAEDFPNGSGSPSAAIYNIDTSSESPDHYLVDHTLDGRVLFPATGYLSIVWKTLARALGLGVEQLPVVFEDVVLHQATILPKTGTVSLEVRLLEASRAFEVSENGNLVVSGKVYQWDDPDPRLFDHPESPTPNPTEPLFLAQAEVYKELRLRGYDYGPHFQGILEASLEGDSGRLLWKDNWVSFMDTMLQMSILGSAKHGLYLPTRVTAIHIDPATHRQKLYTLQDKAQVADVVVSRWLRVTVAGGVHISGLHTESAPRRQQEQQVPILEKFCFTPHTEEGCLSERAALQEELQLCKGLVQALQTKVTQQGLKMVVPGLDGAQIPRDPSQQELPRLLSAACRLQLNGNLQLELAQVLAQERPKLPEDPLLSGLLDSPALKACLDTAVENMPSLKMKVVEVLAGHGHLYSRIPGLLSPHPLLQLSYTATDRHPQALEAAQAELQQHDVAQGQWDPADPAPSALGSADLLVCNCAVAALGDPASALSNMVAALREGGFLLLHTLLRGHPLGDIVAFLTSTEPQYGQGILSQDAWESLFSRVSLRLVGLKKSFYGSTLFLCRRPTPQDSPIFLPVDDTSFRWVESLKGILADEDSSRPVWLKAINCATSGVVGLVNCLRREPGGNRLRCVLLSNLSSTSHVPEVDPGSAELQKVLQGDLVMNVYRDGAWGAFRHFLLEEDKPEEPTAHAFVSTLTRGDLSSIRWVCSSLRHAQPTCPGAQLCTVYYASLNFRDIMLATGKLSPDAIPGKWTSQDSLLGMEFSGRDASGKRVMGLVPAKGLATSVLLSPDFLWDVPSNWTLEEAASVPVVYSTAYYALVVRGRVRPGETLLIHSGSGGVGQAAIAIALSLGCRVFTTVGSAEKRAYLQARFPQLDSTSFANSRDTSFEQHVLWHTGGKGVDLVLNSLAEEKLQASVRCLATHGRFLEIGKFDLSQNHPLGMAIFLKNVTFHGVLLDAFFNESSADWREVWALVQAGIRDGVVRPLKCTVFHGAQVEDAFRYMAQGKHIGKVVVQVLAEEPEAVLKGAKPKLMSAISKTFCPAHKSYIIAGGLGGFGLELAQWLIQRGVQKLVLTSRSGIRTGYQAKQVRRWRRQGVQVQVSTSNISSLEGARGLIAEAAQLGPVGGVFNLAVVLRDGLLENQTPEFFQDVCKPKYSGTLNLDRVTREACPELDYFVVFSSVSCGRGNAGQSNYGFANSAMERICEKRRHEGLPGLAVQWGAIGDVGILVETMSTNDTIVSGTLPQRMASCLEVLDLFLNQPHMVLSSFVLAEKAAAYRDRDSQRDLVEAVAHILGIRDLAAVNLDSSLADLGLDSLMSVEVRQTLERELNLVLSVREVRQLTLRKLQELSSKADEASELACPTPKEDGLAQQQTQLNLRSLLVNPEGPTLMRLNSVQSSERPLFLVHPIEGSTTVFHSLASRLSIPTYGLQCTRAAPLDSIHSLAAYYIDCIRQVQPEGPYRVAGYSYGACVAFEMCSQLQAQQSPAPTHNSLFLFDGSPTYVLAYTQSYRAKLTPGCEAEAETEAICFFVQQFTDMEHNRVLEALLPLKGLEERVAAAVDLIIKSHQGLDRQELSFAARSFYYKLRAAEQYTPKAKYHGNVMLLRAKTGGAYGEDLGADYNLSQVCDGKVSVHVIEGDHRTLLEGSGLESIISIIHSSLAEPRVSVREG

CC(C)(C)c1ccc(O)c(C(C)(C)C)c1
active: [2] 0.00316 µM
not listed: [17]
inactive: all other assays above

COc1ccc([N+](=O)[O-])cc1N
active: [6] 50 µM
not listed: [17]
inactive: all other assays above

CCN(CC)CCNc1ccc(CNC=O)c2sc3ccc(OC)cc3c(=O)c12
inactive: [2] | [3] | [4] | [9]
active: [5] 17.5 µM | [6] 4.07 µM | [7] 27.5 µM | [8] 13.3 µM | [10] 50 µM | [11] 60.8 µM | [17] 11.4 µM | [12] 86.6 µM | [13] 11.4 µM | [14] 77.5 µM | [15] 83.2 µM | [16] 50 µM

OC1CCCCC1
not listed: [2]
inactive: all other assays above
